Consider 8 molecules from PubChem BioAssay (Tox21).

Structures are written as SMILES. Several values for one entry are separate records, joined by “and”; a condition that tells them apart may be missing. Equal values may be shown once. Inconclusive results are not listed. Some compounds were tested as several samples or in several runs, with calls that do not always agree. Activity calls are given as the source filed them. Unless noted, the call rests on the fitted dose curve; in most records, active means well fitted curve in the direction sought with a large enough effect in the repeat runs; inconclusive means weak or mixed curves; inactive means no such curve, though single readings can be large; an effect the other way counts as inactive or inconclusive.

Assay [1] is described as follows: qHTS assay for small molecule agonists of the p53 signaling pathway (AID 651631; calls by dose curve; further: nearly all actives have a fitted effect of over 15% in size; further: potency means the concentration at half of the fitted maximal effect). The essentials: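 Agonist mode screen using a stably integrated beta-lactamase gene under p53 response elements in HCT-116 cells. Compound exposure lasts 16 h at 37 °C; fluorescence intensity is measured following 2 h FRET substrate loading.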
Assay [2] is described as follows: qHTS assay for small molecule agonists of the p53 signaling pathway - cell viability (AID 651633; calls by dose curve;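 further: p53RE-bla HCT reporter cells with a stable beta-lactamase p53 reporter; series mostly up to about 83 µM; nearly all actives have a fitted effect of over 30% in size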). An outline of the steps: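 p53RE-bla cells were treated with compound for 16 hours at 37 C. Cytotoxicity was then measured as CellTiter-Glo luminescence after 30 min at room temperature.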
Assay [3] can be described thus: qHTS assay for small molecules that induce genotoxicity in human embryonic kidney cells expressing luciferase-tagged ATAD5 - cell viability (AID 651634; calls by dose curve; further: nearly all actives have a fitted effect of over 25% in size). The essentials: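 Fluorescence from CellTiter-Fluor, reporting protease activity within live cells, served as the viability read-out. HEK293T cells carrying luciferase-tagged ATAD5 had been treated with compound for 15.5 hr at 37C.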
(In general: In qHTS, concentration-response curves come from the screen itself.)

Assay [4] can be described thus: qHTS assay for small molecule disruptors of the mitochondrial membrane potential - cell viability (AID 720634; calls by dose curve;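 further: human HepG2 liver cancer cells; series mostly up to about 83 µM; nearly all actives have a fitted effect of over 20% in size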). The essentials: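 Cells: HepG2, 2,000/well, attached overnight. Compound 1 hr, 37 C/5% CO2. +m-MPI dye, +CellTiter-Glo 30 min RT. Readout: luminescence (ATP).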
Assay [5] can be described thus: qHTS assay for small molecule disruptors of the mitochondrial membrane potential (AID 720635). Further: potency means the concentration at half of the fitted maximal effect. An outline of the steps:
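HepG2 cells exposed to compound 1 hr at 37C, then Mito-MPS dye 30 min. Ratio read of aggregate (540/590 nm) versus monomer (490/535 nm) fluorescence.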

Assay [6] is described as follows: qHTS assay to test for compound auto fluorescence at 590 nm (red) in HepG2 cells (AID 720674). An outline of the steps:
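HepG2 cells, 2,000 per well in MEM with 10% FBS, attached overnight at 37 C, then got 23 nL compound or DMSO. After 1 hr at 37 C, 5% CO2, red fluorescence was read at 540/590 nm against Rose Bengal sodium as reference.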

Assay [7] can be described thus: qHTS assay to test for compound auto fluorescence at 535 nm (green) in HepG2 cells (AID 720675).
Assay [8] is described as follows: qHTS assay to test for compound auto fluorescence at 460 nm (blue) in HEK293 cells (AID 720678). An outline of the steps: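 Blue-channel (Ex/Em 405/460 nm) intensity measured in HEK293 cultures after overnight compound exposure at 37C; signal expressed relative to triamterene. Cells plated 2,000 per well in 10% dialyzed FBS medium and allowed 4-5 hr to attach.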

Assay [9] is described as follows: qHTS assay to test for compound auto fluorescence at 590 nm (red) in HEK293 cells (AID 720679). The essentials: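 Red-channel autofluorescence (Ex/Em 540/590 nm; Rose Bengal sodium reference) was measured after overnight 37C, 5% CO2 exposure of attached HEK293 cells, 2,000 per well in medium with 10% dialyzed FBS.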
A short description of assay [10]: qHTS assay to test for compound auto fluorescence at 535 nm (green) in HEK293 cells (AID 720680).
Assay [11] in a line: qHTS assay to test for compound auto fluorescence at 460 nm (blue) in HEK293 cell free culture (AID 720681). An outline of the steps: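 Compounds were added to cell-free DMEM with 10% FBS and fluorescence read directly. The blue channel used 405 nm excitation and 460 nm emission, with triamterene as the reference fluorophore.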
Assay [12] can be described thus: qHTS assay to test for compound auto fluorescence at 535 nm (green) in HEK293 cell free culture (AID 720682). An outline of the steps:
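No cells present: wells hold DMEM supplemented with 10% FBS, into which compound or vehicle is pinned. Green emission is then recorded (485 nm excitation, 535 nm emission) and scaled to fluorescein.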

A short description of assay [13]: qHTS assay to test for compound auto fluorescence at 590 nm (red) in HEK293 cell free culture (AID 720683). An outline of the steps:
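Cell-free wells of DMEM with 10% FBS received compound, and intrinsic fluorescence was read at excitation/emission 540/590 nm. Values expressed as equivalence to Rose Bengal sodium.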

Assay [14] in a line: qHTS assay to test for compound auto fluorescence at 590 nm (red) in HepG2 cell free culture (AID 720684). An outline of the steps:
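Compound was pinned into wells holding MEM with 10% FBS and no cells, and red fluorescence was read at Ex/Em 540/590 nm. Signal is expressed as auto fluorescence equivalency relative to Rose Bengal sodium.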

Assay [15] in a line: qHTS assay to test for compound auto fluorescence at 460 nm (blue) in HepG2 cell free culture (AID 720685). The essentials: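 Compound (23 nL) or DMSO pinned into cell-free MEM with 10% FBS; blue fluorescence read at 405/460 nm excitation/emission, expressed as auto-fluorescence equivalency to triamterene.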
A short description of assay [16]: qHTS assay to test for compound auto fluorescence at 535 nm (green) in HepG2 cell free culture (AID 720686).
The nature of assay [17]: qHTS assay to test for compound auto fluorescence at 460 nm (blue) in HepG2 cells (AID 720687). An outline of the steps: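 HepG2 cells in MEM with 10% FBS, attached overnight at 37 C, were exposed to compound or DMSO for 1 hr at 37 C, 5% CO2. Blue fluorescence was read at 405/460 nm, with triamterene as reference fluorophore.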
Assay [18] addresses Glucocorticoid receptor (Homo sapiens) (UniProt P04150). The assay is described as follows: qHTS assay to identify small molecule antagonists of the glucocorticoid receptor (GR) signaling pathway (AID 720692; active means well fitted inhibition curve with a large enough effect in the signal ratio in the repeat runs, not every such curve was filed as active; the % refers to the signal ratio). The essentials:
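HeLa GR-bla cells; cmpd + dex 5 nM final, 18 h 37 C; LiveBLAzer B/G FRET substrate 2 h RT; fluorescence intensity read. Antagonist mode, qHTS.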

Assay [19] shares this target. Nature of the assay: qHTS assay to identify small molecule agonists of the glucocorticoid receptor (GR) signaling pathway (AID 720691; active means well fitted activation curve with a large enough effect in the signal ratio in the repeat runs, not every such curve was filed as active; the % refers to the signal ratio). An outline of the steps:
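Fluorescence intensity from LiveBLAzer B/G FRET substrate (2 h, room temperature) reports beta-lactamase expression driven by the glucocorticoid response element in GR-bla HeLa cells after 18 h compound exposure at 37 C.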

Assay [20] in a line: qHTS assay for small molecules that induce genotoxicity in human embryonic kidney cells expressing luciferase-tagged ATAD5 (AID 651632). Further: nearly all actives have a fitted effect of over 15% in size. The essentials: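 ATAD5-luc HEK293T, 2,000 cells/well; cpd or DMSO pin-transferred; 16 hr, 37C/5% CO2; Amplite 30 min RT; luminescence.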

Glucocorticoid receptor (Homo sapiens), sequence (P04150 whole entry, looked up): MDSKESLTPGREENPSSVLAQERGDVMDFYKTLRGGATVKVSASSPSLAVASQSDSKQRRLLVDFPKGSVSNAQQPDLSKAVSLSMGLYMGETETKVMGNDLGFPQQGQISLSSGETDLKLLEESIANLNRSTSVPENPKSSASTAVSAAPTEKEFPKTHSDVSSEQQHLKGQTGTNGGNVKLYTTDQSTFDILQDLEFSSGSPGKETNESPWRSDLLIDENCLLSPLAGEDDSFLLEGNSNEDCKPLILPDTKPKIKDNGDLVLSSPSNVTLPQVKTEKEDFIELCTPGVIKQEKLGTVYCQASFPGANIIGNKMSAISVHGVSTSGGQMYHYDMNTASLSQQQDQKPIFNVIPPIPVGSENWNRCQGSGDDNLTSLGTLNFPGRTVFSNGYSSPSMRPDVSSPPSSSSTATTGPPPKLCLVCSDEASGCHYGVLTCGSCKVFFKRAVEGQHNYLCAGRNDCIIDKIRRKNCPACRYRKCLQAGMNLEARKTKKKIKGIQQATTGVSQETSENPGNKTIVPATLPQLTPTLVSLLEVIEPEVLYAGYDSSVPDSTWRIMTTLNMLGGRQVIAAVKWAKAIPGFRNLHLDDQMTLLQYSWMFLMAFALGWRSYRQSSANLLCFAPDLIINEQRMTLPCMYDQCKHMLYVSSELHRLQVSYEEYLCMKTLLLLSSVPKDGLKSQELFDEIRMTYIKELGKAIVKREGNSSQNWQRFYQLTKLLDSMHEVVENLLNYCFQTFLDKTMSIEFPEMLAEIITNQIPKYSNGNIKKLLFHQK

Take `O=C1CCCCCN1`: the Potency entry in assay [1], in assay [2], in [3], in assay [4] and in [5] was “inactive” throughout. The molecule was classed as inactive in assay [6], in assay [7], in assay [8], in assay [9], in [10] and in assay [11]. In addition, the molecule was classed as inactive in assay [12], in [13], in [14], in assay [15], in assay [16] and in assay [17].

As for `C=CCOC(=O)CC(C)C`, the Potency entry in assay [1], in assay [2], in assay [3], in assay [4], in [5] and in assay [18] was “inactive” each time. Moreover, the molecule was classed as inactive in assay [6], in assay [7], in assay [8], in assay [9], in [10] and in assay [11]. The molecule was called inactive in [12], in assay [13], in assay [14], in [15], in assay [16] and in assay [17].

Take `COc1ccccc1NC(=O)CC(C)=O`: the Potency entry in assay [1], in assay [2], in assay [3] and in [5] was “inactive” in each case. For the same molecule, the outcome in [6], in [7], in [8], in [9], in [10] and in [11] was inactive. Further, the outcome in [12], in assay [13], in assay [14], in assay [15], in assay [16] and in [17] was inactive.

Consider `Cc1ccc(O)c(-n2nc3ccccc3n2)c1`, for which the Potency result in assay [1], in [2], in assay [3] and in assay [18] was “inactive” in each case. Further, in assay [5], the Potency was 21.1 µM (active) and 60.6 µM (active) and 30.6 µM (active). Besides, the result in [6], in [7], in [8], in assay [9], in assay [10] and in assay [11] was inactive. Moreover, the molecule was classed as inactive in [12], in [13], in assay [14], in assay [15], in assay [16] and in assay [17].

Turning to `COC(=O)c1ccc(C=O)cc1`, the Potency entry in assay [1], in assay [2], in assay [3], in assay [4], in assay [5] and in [18] was “inactive” each time. Moreover, the outcome in assay [6], in assay [7], in [8], in [9], in [10] and in assay [11] was inactive. The outcome in assay [12], in assay [13], in assay [14], in assay [15], in assay [16] and in [17] was inactive.

For the molecule `COc1ccccc1O`, in [1], the Potency result was “inactive and 4.35 µM (active)”. The Potency result in [2], in [3], in assay [4], in [5] and in assay [18] was “inactive” each time. For the same molecule, the molecule was classed as inactive in [6], in assay [7], in [8], in assay [9], in assay [10] and in [11]. For the same molecule, the outcome in assay [12], in assay [13], in [14], in assay [15], in assay [16] and in [17] was inactive.

Turning to `O=c1c(-c2ccc(O)cc2)coc2cc(O)cc(O)c12`, the Potency entry in assay [2] and in assay [19] was “inactive” each time. Further, in assay [5], the Potency is 5.96 µM (active) and 1.07 µM (active) and 8.63 µM (active). Further, the outcome in assay [6], in assay [7], in [8], in [9], in assay [10] and in assay [11] was inactive. The outcome in assay [12], in [13], in assay [14], in assay [15], in [16] and in assay [17] was inactive.

As for `Cc1c(N(C)C)c(=O)n(-c2ccccc2)n1C`, the Potency entry in assay [20], in [2], in assay [3], in assay [4], in [5] and in assay [18] was “inactive” throughout. Further, the molecule was classed as inactive in assay [6], in assay [7], in assay [8], in assay [9], in [10] and in assay [11]. For the same molecule, the outcome in assay [12], in assay [13], in assay [14], in assay [15], in assay [16] and in [17] was inactive.
